Most compounds without a hit are left out; they make up all but 13% or so of the library.
USP10 block: inhibitors of human USP10 deubiquitinase | Ubiquitin carboxyl-terminal hydrolase 10 (Homo sapiens), Q14694 | purified USP10, Ub-rhodamine fluorescence, 60 min | inhibition, % at 20 µM | 1.1% of 47,000 active | AID 1645856, 2021
USP28 block: inhibitors of human USP28 deubiquitinase; 3% of 47,000 active; purified USP28, Ub-rhodamine cleavage fluorescence, 30 min; Ubiquitin carboxyl-terminal hydrolase 28 (Homo sapiens), Q96RU2; AID 1645857, 2021; inhibition, % at 25 µM
USP30 inh: inhibitors of human USP30 deubiquitinase | 5.3% of 47,000 active | inhibition, % at 25 µM | purified USP30, Ub-rhodamine cleavage fluorescence | Ubiquitin carboxyl-terminal hydrolase 30 (Homo sapiens), Q70CQ3
Target sequence (Q70CQ3 whole entry, looked up): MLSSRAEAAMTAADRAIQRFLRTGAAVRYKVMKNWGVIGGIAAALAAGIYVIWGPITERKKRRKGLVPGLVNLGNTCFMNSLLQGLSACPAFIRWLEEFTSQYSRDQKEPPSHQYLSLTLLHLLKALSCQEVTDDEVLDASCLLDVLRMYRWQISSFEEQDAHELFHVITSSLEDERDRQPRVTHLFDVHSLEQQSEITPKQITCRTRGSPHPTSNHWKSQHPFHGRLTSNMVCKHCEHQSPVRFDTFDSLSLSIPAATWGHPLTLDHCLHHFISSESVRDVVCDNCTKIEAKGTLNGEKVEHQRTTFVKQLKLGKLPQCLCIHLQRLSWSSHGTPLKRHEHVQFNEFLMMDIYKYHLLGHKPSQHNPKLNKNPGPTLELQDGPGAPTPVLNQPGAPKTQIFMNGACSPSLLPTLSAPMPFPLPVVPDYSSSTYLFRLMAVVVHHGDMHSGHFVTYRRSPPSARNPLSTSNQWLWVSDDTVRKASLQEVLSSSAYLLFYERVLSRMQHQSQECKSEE
USP8 block: inhibitors of human USP8 deubiquitinase; Ubiquitin carboxyl-terminal hydrolase 8 (Homo sapiens), P40818; purified USP8, Ub-rhodamine cleavage fluorescence, 30 min; inhibition, % at 20 µM; 4.2% of 47,000 active; AID 1645853, 2021
USP17 block: inhibitors of human USP17 deubiquitinase | Ubiquitin carboxyl-terminal hydrolase 17-like protein 5 (Homo sapiens), A8MUK1 | purified USP17, Ub-rhodamine cleavage fluorescence, 3 h | inhibition, % at 50 µM | 6.5% of 47,000 active
An asterisk follows results filed as active; i = inactive; nt = not tested or not shown. Rule as the data show it: active = inhibition above about 30%; inactive = the rest.

SMILES	USP10 block	USP28 block	USP30 inh	USP8 block	USP17 block
Cc1ccccc1-c1noc(-c2cccn(CC(=O)Nc3ccccc3F)c2=O)n1	-6	-24	-36	76*	8
CC#CC#CC#C/C=C/CO	-8	-6	-85	-7	-17
COc1ccc(Cl)cc1NC(=O)COC(=O)c1cc2ccccc2oc1=O	11	-2	-1	70*	4
Clc1cccc(-c2noc3ncnc(NCc4ccco4)c23)c1	4	24	37*	18	18
COc1ccc(-n2ccnc(SCc3ccc(Cl)cc3)c2=O)cc1	12	36*	15	0	33*
COC[C@H]1CCCN1C(=O)CC[C@H]1CNC(=O)[C@@H]2[C@@H](CCN2C2CCCCC2)N1C	1	20	-17	25	-64
Cc1ccc(CN2CC(=O)N3Cc4[nH]c5ccccc5c4C[C@@H]3C2=O)cc1	-10	-2	-10	-7	-2
O=C(Cn1cccc1-c1nnc(-c2ccccc2)o1)Nc1ccccc1	-2	nt	nt	-17	22
COc1ccc2cc(C(=O)NCc3ccccn3)[nH]c2c1	-3	-6	-22	-24	-5
Cc1sc(NC(=O)CNc2ccccc2)nc1-c1ccc2c(c1)CCN2C(=O)C(C)C	-2	5	-13	-4	51*
O=c1ccc(-c2nc(-c3cnccn3)no2)cn1Cc1ccccc1F	0	8	33*	2	4
CCOC(=O)c1noc2nc(C)nc(NCc3ccccc3OC)c12	-2	13	11	43*	21
Cc1ccc(NC(=O)Cn2nc3cnc4ccccc4n3c2=O)cc1	-4	-60	-160	0	-92
CC(C)CCn1c(=O)c2ccccc2n2c(CCC(=O)NCC3CCCO3)nnc12 (stereo unspecified)	-8	1	2	9	5
CCc1ccccc1NC(=O)Cn1c(SCc2ccc(F)cc2)nc2cccnc21	36*	43*	57*	70*	86*
CCOC(=O)Cc1[nH]nc2c1C1(C(=O)N(CC)c3ccccc31)C(C#N)=C(N)O2 (stereo unspecified)	-1	-14	-85	11	-47
O=C(NC1CCCC1)C(c1ccncc1)N(C(=O)c1ccco1)c1ccc2c(c1)OCCO2 (stereo unspecified)	-6	6	5	48*	25
Clc1cccc(CN2CCc3nc(N4CCOCC4)ncc3C2)c1	-11	-34	-111	-107	-63
Cn1c(=O)c2c(nc(CN3CCOCC3)n2CCc2ccccc2)n(C)c1=O	4	1	32*	5	3
CC(C)C(NC(=O)c1ccc(C(C)(C)C)cc1)C(=O)OCC(=O)c1c[nH]c2ccccc12 (stereo unspecified)	-5	-71	-183	-40	-34
COc1cccc(C(=O)NCc2cc(-c3ccc(F)cc3F)on2)c1OC	-3	0	40*	-7	0
C[C@H](NC(=O)Cc1ccccc1F)c1nc2cc(-c3ccc(F)cc3)ncn2n1	16	8	35*	12	25
O=C(CSC1=NC2(CCCC2)Nc2ccccc21)Nc1ccccc1F	-7	-54	-212	-30	-29
Cc1cccc(C(=O)N2CCC3(CC2)OCCN3S(=O)(=O)c2ccccc2)c1	1	-5	-3	-1	-2
CS(=O)(=O)c1ccc(Cl)c(NC(=O)COC(=O)c2ccc3[nH]c4c(c3c2)CCCC4)c1	11	26	35*	30	nt
SMILES	USP10 block	USP28 block	USP30 inh	USP8 block	USP17 block
CCn1cc(-c2nc(-c3ccccn3)no2)c(=O)c2cc(F)c(N3CCOCC3)cc21	1	11	3	23	6
COc1ccc(C(=O)NC(Cc2ccccc2)c2nc3ccccc3[nH]2)c(OC)c1 (stereo unspecified)	18	28	1	95*	71*
O=C1N[C@@H]2CN(C(=O)c3ccc4ccccc4c3)CC[C@H]2CO1	0	-4	-6	1	-4
CCOC(=O)N1CCC(NC(=O)c2cc(C(=O)Nc3ccc(S(=O)(=O)N4CCCCC4)cc3)ccc2CO)CC1	32*	42*	79*	-12	77*
CCn1c(=O)n(CC(=O)c2ccc(F)cc2)c2c(C(N)=O)nc(-c3ccc(C)o3)nc21	2	-2	-80	0	34*
O=C(CCCCCn1c(=O)c2sccc2n(CC(=O)c2ccc(Cl)c(Cl)c2)c1=O)NCc1ccc2c(c1)OCO2	46*	3	6	89*	20
COc1ccc(N2CCN(c3nccc4ccc(C(=O)Nc5ccc(OC)c(OC)c5)cc34)CC2)cc1	-1	-11	-21	-3	-5
O=C(NCc1nnc2c(C(F)(F)F)cc(Cl)cn12)c1sc2ccccc2c1Cl	-1	-3	-1	-12	13
O=C(c1cc(C2CC2)[nH]n1)N1CCN(Cc2ccccc2)CC1	3	17	34*	-12	18
CCNc1cc(N2CCCC(CCC(=O)N3CCCC(C)C3)C2)ncn1 (stereo unspecified)	-1	1	-1	-131	-22
Cc1ccc2nc(CCc3ccc(NS(=O)(=O)c4cccc(Cl)c4)cc3)[nH]c2c1	17	37*	0	-4	12
CCN(C(=O)c1cccc(Cn2ccnc2C)c1)[C@H]1C[C@@H](c2ccccc2)OC2(CCNCC2)C1	3	3	11	-10	1
O=c1[nH]c2c(cc1CNc1ccc(Cl)cc1)c(-c1cccc(F)c1)nn2-c1ccccc1	5	-16	-62	-9	38*
COc1ccc(CNC(=O)c2cc(-c3ccccn3)n[nH]2)cc1	-2	-9	-10	-1	-70
O=C1c2cccc(O)c2C(=O)c2c(O)cccc21	-7	-166	i	-172	-91
Cc1ccc(-c2cc(CNC(=O)COc3ccccc3F)no2)cc1	0	14	29	15	30
CCn1c(SCC(=O)N2CCc3ccccc32)nnc1-c1ccc2c(c1)OCCO2	-3	4	74*	-17	58*
COc1ccc(C(=O)Nc2cc(C)c(O)c(-c3nc4ncccc4o3)c2)cc1Cl	-4	0	-48	-11	19
COc1cc(C2=Nc3ncnn3C2=NCc2ccc(F)cc2)cc(OC)c1OC	3	3	27	12	12
c1cc2c(cc1-c1nnc(C3(c4ccc5c(c4)OCO5)CCOCC3)o1)OCCO2	5	1	33*	-1	-5
COc1ccc2nc(NC(=O)c3cc4ccc5cccnc5c4[nH]3)sc2c1	33*	1	3	80*	8

Source: PubChem (Buhrlage Lab, Dana-Farber Cancer Institute and Novartis Institutes for BioMedical Research (Cambridge, Mass))
